Screening data from PubChem BioAssay.
CYP2C9 inhib: blockers of cytochrome P450 2C9 activity – biochemical, luminescence, ADME assay, primary screen | P11712 | inhibition, % at 5 µM | CYP2C9 Supersomes, luciferin-H conversion | 96,000 compounds, 20% hits;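 active means blocking of liver enzyme CYP2C9 beyond about 50% at 5 µM, limit read from the data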
Target sequence (P11712 whole entry, looked up): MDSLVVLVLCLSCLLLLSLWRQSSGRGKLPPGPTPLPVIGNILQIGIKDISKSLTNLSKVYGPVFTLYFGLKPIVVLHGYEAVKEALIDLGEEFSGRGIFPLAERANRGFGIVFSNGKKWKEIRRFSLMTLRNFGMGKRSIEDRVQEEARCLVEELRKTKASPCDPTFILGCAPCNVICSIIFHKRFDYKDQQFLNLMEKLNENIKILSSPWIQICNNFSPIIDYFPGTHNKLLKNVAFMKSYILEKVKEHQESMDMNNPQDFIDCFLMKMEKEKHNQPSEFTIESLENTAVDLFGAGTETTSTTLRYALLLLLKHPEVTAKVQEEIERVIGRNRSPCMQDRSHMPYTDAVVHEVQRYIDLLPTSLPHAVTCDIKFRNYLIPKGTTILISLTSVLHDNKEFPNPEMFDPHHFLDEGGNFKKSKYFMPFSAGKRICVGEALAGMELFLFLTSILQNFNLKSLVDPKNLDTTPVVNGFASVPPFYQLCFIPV
CYP2C19 inh: blockers of cytochrome P450 2C19 activity – biochemical, luminescence, ADME assay, primary screen | CYP2C19 Supersomes, luciferin-H EGE luminescence, 30 min | AID 778, 2007 | 96,000 compounds, 21% hits | inhibition, % at 5 µM;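 active means CYP2C19 inhibition above a set limit at 5 µM in the primary screen, cut at about 50% in these data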;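 further: plate controls were negative control wells for no effect and 2.5 mM tranylcypromine positive control for full effect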
PostGolgi yeast: phenotypic screen on post-Golgi transport, primary screen; post-Golgi transport phenotypic cell assay; 98,000 compounds, 0.9% hits; inhibition, % at 10 µM; AID 739, 2007;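 further: yeast cells grown in 1536-well plates; yeast grown about 18 h at 30C before absorbance read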
CYP2C9 act: human CYP2C9 activators, primary screen, biochemical, luminescence. Cytochrome P450 2C9 (Homo sapiens), P11712. recombinant CYP2C9, luciferin-H conversion; stronger effect = higher value; factor 1 = untreated enzyme, 0 = blocked. activation factor at 5 µM. 96,000 compounds, 1.4% hits. AID 1024, 2008;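 active means activation factor of 2 or more for CYP2C9 at a 5 µM dose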;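 further: 0 = sulfaphenazole-blocked wells and 1 = vehicle-only wells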
CYP2C19 activ: human CYP2C19 activators, primary screen, biochemical, luminescence; Cytochrome P450 2C19 (Homo sapiens), P33261; recombinant CYP2C19, luciferin-H EGE luminescence; stronger effect = higher value; 0 = fully inhibited enzyme, 1 = untreated enzyme; activation factor at 5 µM; 96,000 tested, under 10 active; AID 1025, 2008;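 active means activation factor of at least 2 at 5 µM in the primary screen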;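 further: 0 = wells with 2.5 mM tranylcypromine and 1 = vehicle-only wells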
PostGolgi ctrl: growth inhibition of yeast control strain, primary screen, counter-screen for post-Golgi transport modulator project; 98,000 compounds, 5% hits; efflux-deficient yeast background strain, growth absorbance A615, 16 h; AID 738, 2007; inhibition, % at 10 µM
Starred values were filed as active, the others as inactive; · = no result given. An excerpt weighted towards active compounds, which were near 32% of everything screened. Unless noted, no stated cut-off is given here; in the data, active means inhibition above about 30%; inactive means the rest.

SMILES	CYP2C9 inhib	CYP2C19 inh	PostGolgi yeast	CYP2C9 act	CYP2C19 activ	PostGolgi ctrl
COc1ccc(S(=O)(=O)n2nc(OC(=O)c3c(-c4ccccc4Cl)noc3C)cc2N)cc1	94*	38	-1	0.1	0.6	11
O=C(c1ccc(Cl)c(S(=O)(=O)NCc2ccco2)c1)N1CCN(c2ccc(F)cc2)CC1	0	24	5	1	0.8	7
CCCCNC(=O)c1c(N)n(/N=C/c2ccccn2)c2nc3ccccc3nc12	29	15	3	0.7	0.8	22
COc1ccccc1CC(=O)Nc1ccc(O)cc1C(=O)O	2	-6	-1	1	1.1	2
CCOC(=O)CSC(CC)C(=O)Nc1nnc(CC)s1 (stereo unspecified)	42	-4	-3	0.6	1	2
Cc1ccc2nc(SCC(=O)Nc3nnc(SCC(N)=O)s3)[nH]c2c1	32	4	-8	0.7	1	9
CCN(CC)C(=S)SCC(=O)Nc1ccc(F)cc1	8	37	-1	0.9	0.6	9
COc1ccc(Cn2nnnc2C(c2ccc(N(C)C)cc2)N2CCC(C)CC2)cc1 (stereo unspecified)	52*	58*	-4	0.5	0.4	-5
Cc1ccc(S(=O)(=O)Cc2ccc(C(=O)NCCCN3CCN(C)CC3)o2)cc1	10	6	5	0.9	0.9	1
Cc1ccc(CN(c2ccc(C(=O)NCc3cccnc3)cc2)S(C)(=O)=O)cc1	94*	93*	-3	0.1	0.1	16
Cc1nc(-c2ccccc2)sc1-c1nc(-c2ccncc2)ncc1S(=O)(=O)c1ccccc1	96*	93*	10	0	0.1	29
CCOc1ccccc1Nc1ccc(C(=O)O)cc1NC(C)=O	-1	1	21	1	1	9
CCC1=NN(C(=O)CCc2ccccc2)C(O)(C(F)(F)F)C1 (stereo unspecified)	48	67*	10	0.5	0.3	2
Cc1cc2ccccc2n1CCNC(=O)COc1ccccc1	38	94*	4	0.6	0.1	25
Cc1cccc(NC(=O)CN2C(=O)COc3ccc(Cl)cc32)c1C	32	88*	5	0.7	0.1	29
O=C(Nc1ccccc1Cl)c1ccccc1Cl	-36	19	0	1.4	0.8	9
Cc1onc(-c2ccccc2Cl)c1C(=O)Nc1ccccc1C(=O)NC(C)C	79*	43	4	0.2	0.6	14
COc1ccccc1N(CC(O)CN1C(=O)NC(C)(C)C1=O)S(=O)(=O)c1ccc(C)cc1 (stereo unspecified)	60*	94*	4	0.4	0.1	-3
CCCc1[nH][nH]c(=O)c1C(c1cccc(Cl)c1)C(C#N)C#N (stereo unspecified)	75*	75*	0	0.3	0.3	14
CC(=O)N1CCCc2cc(S(=O)(=O)NCc3ccc(C)cc3)ccc21	0	82*	-2	1	0.2	30
O=C(Cn1c(-c2cscn2)nc2ccccc21)Nc1ccc2ccccc2c1	63*	39	-6	0.4	0.6	8
Cc1sc(NC(=O)Cn2nc(C(F)(F)F)cc2C)c(C(=O)OC(C)C)c1C	62*	18	12	0.4	0.8	-5
CCC(C(=O)c1ccc(O)cc1)c1ccccc1 (stereo unspecified)	-29	52*	1	1.3	0.5	36*
O=C(CSc1n[nH]c(-c2ccccc2)n1)NC(=O)NCc1ccco1	79*	83*	-3	0.2	0.2	8
O=C(/C=C\Nc1ccccn1)c1ccccc1	38	79*	4	0.6	0.2	14
SMILES	CYP2C9 inhib	CYP2C19 inh	PostGolgi yeast	CYP2C9 act	CYP2C19 activ	PostGolgi ctrl
COc1ccc(OC)c(NS(=O)(=O)c2ccc(NC(C)=O)cc2)c1	29	100*	-4	0.7	0	4
Cc1cc(Cl)ccc1OCC(=O)OC(C)C(=O)N(C)C (stereo unspecified)	24	69*	9	0.8	0.3	2
Cc1cc(N2CCC(C(=O)NC3CC3)CC2)nc(-c2ccccc2)n1	6	37	-2	0.9	0.6	4
O=C(NCCCN1CCc2ccccc2C1)Nc1ccc(Cl)cc1	4	13	3	1	0.9	10
O=C(C1CCN(C2CC(=O)N(Cc3ccccc3)C2=O)CC1)N1CCCCCC1 (stereo unspecified)	0	-5	32*	1	1	3
CC1Oc2ccccc2N(CC(=O)N2CCCc3ccccc32)C1=O (stereo unspecified)	33	44	0	0.7	0.6	1
CCOC(=O)N1CCN(C(=O)c2cnn(-c3ccccc3)c2NC(=O)c2ccccc2F)CC1	-24	-10	-10	1.2	1.1	16
COc1cc(C(=O)NCc2cn3cccc(C)c3n2)cc(OC)c1OC	48	40	2	0.5	0.6	4
Cc1ccc(CS(=O)(=O)c2ccccc2-c2nnc(-c3ccc(Cl)cc3)o2)cc1	91*	44	3	0.1	0.6	20
Cn1c(COc2ccccc2)nnc1SCC(=O)NCc1ccccc1	9	8	1	0.9	0.9	3
Cc1cc(C(=O)CSc2nnc(-c3cccs3)n2Cc2ccccc2)c(C)n1C	43	42	-7	0.6	0.6	13
Cc1ccc(C(=O)CSc2ncn[nH]2)cc1	53*	49	1	0.5	0.5	-9
CC1=C(C(=O)Nc2cc(C)ccc2C)C(c2cccs2)NC(=S)N1 (stereo unspecified)	22	1	-3	0.8	1	1
CC(=O)c1cccc(NC(=O)COc2nsnc2N2CCOCC2)c1	41	50	9	0.6	0.5	1
CC(C)OCCCNC(=O)c1ccccc1Oc1ccccc1	32	31	7	0.7	0.7	-1
COC(=O)c1sccc1NC(=O)c1ccc(Br)s1	-4	1	7	1	1	1
Clc1ccc(CSc2nnc(-c3c[nH]c4ccccc34)o2)cc1	20	5	-8	0.8	1	27
O=C1c2ccccc2C(=O)N1CCCn1c(=O)oc2ccccc21	-12	39	2	1.1	0.6	-6
COc1ccc(-c2nn3c(-c4ccc(F)cc4)nnc3s2)cc1	48	24	3	0.5	0.8	21
